Experimental data taken from PubChem BioAssay.
Several values for one entry are separate records, joined by “and”; a condition that tells them apart may be missing. Equal values may be shown once. Activity calls are given as the source filed them. Unless noted, no rule for the calls is given here.

What was measured:
[1] = tested on: Wnt5a (protein binding on small-molecule microarray); test: Wnt5a binders on small-molecule microarray, primary screen, biophysical, 635/667 nm fluorescence (AID 1142); conditions: 635 nm fluorescence, higher = more signal;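 also: fluorescence read at 667 nm with signal to noise per printed feature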
[2] = cell viability in Huh7 cells, primary screen, cytotoxicity control for HCV replication inhibitor project, CellTiter-Glo luminescence, basal, 48 h (AID 1143); conditions: Huh7 HCV replicon, higher = more signal, called active from +8 up or from −8 down;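 also: Huh7 hepatoma cells carrying a hepatitis C replication reporter with no stimulus; test concentration not given here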
[3] = P. aeruginosa biofilm formation inhibitors, primary screen, PAO1 strain, BacTiter-Glo luminescence, LB-PBS (AID 1144); conditions: 12 h, higher = more signal
[4] = CREB reporter modulators without forskolin, primary screen, cell-based, PC12, CRE-LacZ reporter, unstimulated (AID 1145); conditions: no forskolin, luminescence, 4.5 h, higher = more signal, called active from +8 up or from −8 down
[5] = CREB reporter modulators under forskolin, primary screen, cell-based, PC12, CRE-LacZ reporter, forskolin-stimulated (AID 1146); conditions: luminescence, 4.5 h, higher = more signal, called active from +8 up or from −8 down;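 also: PC12 cells with 6xCRE LacZ reporter stimulated by forskolin 10 µM; beta-galactosidase reporter signal reflecting CREB driven transcription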
[6] = target: Streptavidin (Streptomyces avidinii) (UniProt P22629); test: streptavidin binders on small-molecule microarray, primary screen, artefact control for SMM compound annotation, biophysical, 635/667 nm fluorescence (AID 1147); conditions: streptavidin binding, higher = more signal;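 also: signal reflects streptavidin binding to arrayed compounds as a control protein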
Streptavidin (Streptomyces avidinii), sequence (P22629 whole entry, looked up): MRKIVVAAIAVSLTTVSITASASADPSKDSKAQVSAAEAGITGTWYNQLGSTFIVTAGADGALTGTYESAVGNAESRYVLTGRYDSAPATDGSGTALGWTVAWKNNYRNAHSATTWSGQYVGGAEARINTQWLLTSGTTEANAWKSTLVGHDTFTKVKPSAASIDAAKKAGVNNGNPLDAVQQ

[7] = small-molecule binders of probe aInhba, primary screen, biochemical, small-molecule microarray, 635/667 nm fluorescence (AID 1148); conditions: higher = more signal;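 also: score merges 667nm spot fluorescence with signal-to-noise for antibody binding to printed compounds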
[8] = target: Torsin-1A (Homo sapiens) (UniProt O14656); test: torsin A binders from cell lysate, primary screen, small-molecule microarray, wild-type, 635/667 nm (AID 1149); conditions: COS7 hTOR1A-WT lysate, 635 nm fluorescence, higher = more signal
Torsin-1A (Homo sapiens), sequence (O14656 whole entry, looked up): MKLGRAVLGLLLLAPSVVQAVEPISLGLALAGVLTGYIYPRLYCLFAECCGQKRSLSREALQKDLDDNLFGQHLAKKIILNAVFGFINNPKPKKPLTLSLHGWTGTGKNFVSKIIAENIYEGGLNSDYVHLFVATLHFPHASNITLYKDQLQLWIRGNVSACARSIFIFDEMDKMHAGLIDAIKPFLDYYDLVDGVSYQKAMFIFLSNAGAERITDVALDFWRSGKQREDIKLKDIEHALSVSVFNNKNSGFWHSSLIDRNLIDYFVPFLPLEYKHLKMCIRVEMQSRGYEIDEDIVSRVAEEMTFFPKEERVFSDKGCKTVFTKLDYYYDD

[9] = target: Torsin-1A (Homo sapiens) (UniProt O14656); test: small-molecule binders of mutant TOR1A in lysate, primary screen, cell lysate, small-molecule microarray, COS7 lysate, 635/667 nm fluorescence (AID 1150); conditions: COS7 hTOR1A mutant lysate, 635 nm fluorescence, higher = more signal;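 also: score pools 667 nm emission and signal to noise measuring lysate protein binding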
[10] = tested on: Sonic hedgehog protein (Shh); test: small-molecule binders of Shh protein, primary screen, biochemical, small-molecule microarray, 635/667 nm fluorescence (AID 1151); conditions: small-molecule microarray binding, 635 nm fluorescence; higher = more signal;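 also: Shh protein binding to compounds spotted on small-molecule microarray slides; score combines spot fluorescence intensity with signal-to-noise across triplicate slides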
[11] = E. coli DRC41 culture turbidity changes, primary screen, E. coli filamentation inducer project, strain DRC41, OD650, 48 h (AID 1152);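 also: E. coli MC1000 strain DRC41 lacking acrAB efflux pump and sulA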; conditions: E. coli DRC41 (acrAB sulA), higher = more signal, called active from +8 up or from −8 down
[12] = small-molecule binders of probe aLefty1, primary screen, biochemical, small-molecule microarray, 635/667 nm fluorescence (AID 1153); conditions: higher = more signal;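 also: score merges spot fluorescence with signal-to-noise ratio from the scanned slide images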
[13] = PSAC antagonists in infected red cells, primary screen, cell-based, P. falciparum Indochina, OD700, 1 h (AID 1154); conditions: P. falciparum Indochina infected RBC osmotic lysis, higher = more signal, called active from +8 up or from −8 down
[14] = PSAC antagonists in infected red cells, primary screen, cell-based, P. falciparum Indochina, OD700, 2 h (AID 1155);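 also: lysis reports solute entry through the parasite surface anion channel PSAC; channel blockers reduce lysis of infected cells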; conditions: P. falciparum Indochina infected erythrocytes, osmotic lysis OD700; higher = more signal, called active from +8 up or from −8 down
[15] = osmotic lysis modulators in infected erythrocytes, primary screen, PSAC antagonist project, cell-based, P. falciparum Indochina, OD700, 3 h (AID 1156); conditions: higher = more signal, called active from +8 up or from −8 down
[16] = PSAC antagonists in infected red cells, primary screen, cell-based, P. falciparum Indochina, OD700, 18 h (AID 1157); conditions: P. falciparum Indochina infected erythrocytes, osmotic lysis OD700, 18 h; higher = more signal, called active from +8 up or from −8 down
[17] = modulators of S6 phosphorylation in cells, primary screen, cell-based, A549, cytoblot, luminescence, serum-stimulated (AID 1158); conditions: A549 phospho-S6 cytoblot, 5 h, higher = more signal;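 also: serum-stimulated A549 lung adenocarcinoma cells; signal is phosphorylated S6 detected by cytoblot immunostaining with HRP secondary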
[18] = target: NADPH oxidase 2 (Homo sapiens) (UniProt P04839); test: NOX2-dependent H2O2 signal modulators, primary screen, NOX inhibitor project, cell-based, HEK293-NOX2, PMA-stimulated, Amplex Red fluorescence (AID 1159); conditions: 45 min, higher = more signal, called active from +8 up or from −8 down; also: test concentration not given here
NADPH oxidase 2 (Homo sapiens), sequence (P04839 whole entry, looked up): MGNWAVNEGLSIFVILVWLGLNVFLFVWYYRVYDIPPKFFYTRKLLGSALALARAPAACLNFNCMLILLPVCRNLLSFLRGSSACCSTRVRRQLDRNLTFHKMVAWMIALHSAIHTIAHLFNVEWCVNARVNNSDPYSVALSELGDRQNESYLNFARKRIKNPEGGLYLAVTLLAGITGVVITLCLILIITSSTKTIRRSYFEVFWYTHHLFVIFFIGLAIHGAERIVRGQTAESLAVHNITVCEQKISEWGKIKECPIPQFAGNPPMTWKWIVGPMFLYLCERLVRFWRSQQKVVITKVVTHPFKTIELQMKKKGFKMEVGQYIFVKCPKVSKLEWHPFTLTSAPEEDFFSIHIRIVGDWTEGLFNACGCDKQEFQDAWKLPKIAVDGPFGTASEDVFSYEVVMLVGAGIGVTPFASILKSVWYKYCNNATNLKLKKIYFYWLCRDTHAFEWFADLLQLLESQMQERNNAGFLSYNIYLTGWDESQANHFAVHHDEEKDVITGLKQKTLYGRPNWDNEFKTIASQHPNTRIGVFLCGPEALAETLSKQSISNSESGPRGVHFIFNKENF

[19] = target: NADPH oxidase 4 (Homo sapiens) (UniProt Q9NPH5); test: NOX4-dependent H2O2 signal modulators, primary screen, NOX inhibitor project, cell-based, HEK293-NOX4, tetracycline-induced, Amplex Red fluorescence (AID 1160); conditions: 45 min, higher = more signal, called active from +8 up or from −8 down
NADPH oxidase 4 (Homo sapiens), sequence (Q9NPH5 whole entry, looked up): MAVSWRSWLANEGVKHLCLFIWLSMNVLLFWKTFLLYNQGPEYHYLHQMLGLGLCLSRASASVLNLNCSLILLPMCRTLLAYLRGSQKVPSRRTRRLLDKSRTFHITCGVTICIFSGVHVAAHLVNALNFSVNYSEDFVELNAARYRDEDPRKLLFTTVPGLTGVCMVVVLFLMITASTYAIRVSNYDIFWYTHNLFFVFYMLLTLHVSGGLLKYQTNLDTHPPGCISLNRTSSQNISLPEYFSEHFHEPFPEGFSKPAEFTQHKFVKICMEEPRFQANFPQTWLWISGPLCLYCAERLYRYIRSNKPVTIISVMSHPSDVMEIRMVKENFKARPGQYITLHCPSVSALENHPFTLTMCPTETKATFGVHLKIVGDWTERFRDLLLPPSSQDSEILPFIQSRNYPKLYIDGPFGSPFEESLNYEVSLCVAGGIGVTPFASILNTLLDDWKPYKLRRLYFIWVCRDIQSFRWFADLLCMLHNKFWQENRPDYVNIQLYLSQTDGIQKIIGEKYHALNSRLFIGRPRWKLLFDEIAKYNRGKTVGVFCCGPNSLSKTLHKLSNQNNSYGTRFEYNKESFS

[20] = target: NADPH oxidase 5 (Homo sapiens) (UniProt Q96PH1); test: NOX5-dependent H2O2 signal modulators, primary screen, NOX inhibitor project, cell-based, HEK293-NOX5, Amplex Red fluorescence (AID 1161); conditions: HEK293-NOX5, ionomycin, 45 min, higher = more signal
NADPH oxidase 5 (Homo sapiens), sequence (Q96PH1 whole entry, looked up): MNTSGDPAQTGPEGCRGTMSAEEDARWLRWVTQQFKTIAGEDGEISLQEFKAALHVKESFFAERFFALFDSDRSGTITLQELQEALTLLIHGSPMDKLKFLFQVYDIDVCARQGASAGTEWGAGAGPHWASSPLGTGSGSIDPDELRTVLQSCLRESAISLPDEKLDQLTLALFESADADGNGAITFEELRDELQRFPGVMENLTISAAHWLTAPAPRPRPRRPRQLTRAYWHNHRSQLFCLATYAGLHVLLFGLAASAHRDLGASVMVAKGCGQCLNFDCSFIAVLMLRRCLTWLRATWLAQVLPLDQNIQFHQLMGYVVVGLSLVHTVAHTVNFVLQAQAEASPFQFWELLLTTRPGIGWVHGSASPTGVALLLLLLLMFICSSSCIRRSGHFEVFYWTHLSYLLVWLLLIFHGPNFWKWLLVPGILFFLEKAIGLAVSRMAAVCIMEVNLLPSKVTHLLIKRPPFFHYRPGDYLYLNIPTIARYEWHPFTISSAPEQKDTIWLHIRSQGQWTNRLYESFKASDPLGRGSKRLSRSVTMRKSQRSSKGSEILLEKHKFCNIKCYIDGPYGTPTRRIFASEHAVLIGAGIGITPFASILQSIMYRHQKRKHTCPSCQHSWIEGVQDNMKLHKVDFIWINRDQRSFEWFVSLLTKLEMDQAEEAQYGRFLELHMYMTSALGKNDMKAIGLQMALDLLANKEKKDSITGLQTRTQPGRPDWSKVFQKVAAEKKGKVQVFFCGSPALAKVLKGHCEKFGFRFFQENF

Structure (SMILES)	composite z-score [1]	z-score [2]	z-score [3]	z-score [4]	z-score [5]	composite z-score [6]	composite z-score [7]	composite z-score [8]	composite z-score [9]	composite z-score [10]	z-score [11]	composite z-score [12]	z-score [13]	z-score [14]	z-score [15]	z-score [16]	z-score [17]	z-score [18]	z-score [19]	z-score [20]
C=CCN(C(=O)C(c1cccs1)N(CCOCCO)C(=O)/C=C\C(=O)O)C(C)(C)C (stereo not given)	-0.775 and -0.776	-0.199 (inactive) and -0.0585 (inactive)	-1.2 (inactive) and -0.384 (inactive)	1.42 (inactive) and 0.191 (inactive)	0.005 (inactive) and -0.599 (inactive)	-1.89 and -1.22	-0.251 and -0.176	-1.26 and -0.984	-1.79 and -2.02	-1.27 and -0.703	1.56 (inactive) and 0.971 (inactive)	-0.371 and -0.355	-1.2 (inactive) and -1.15 (inactive)	-0.172 (inactive) and -0.307 (inactive)	0.0342 (inactive) and -0.837 (inactive)	0.011 (inactive) and -0.113 (inactive)	0.234 and 0.15	-0.302 (inactive) and -0.0837 (inactive)	-0.904 (inactive) and -0.857 (inactive)	0.0514 and 0.0449
C=CCN(CCCCC)C(=O)C1N(CCCCCCO)C(=O)C2C(C(=O)O)C3C=CC21O3 (stereo not given)	-0.332 and -1.43	0.289 (inactive) and 0.729 (inactive)	1.69 (inactive) and 2.31 (inactive)	0.333 (inactive) and -0.497 (inactive)	-0.587 (inactive) and -0.0866 (inactive)	-1.69 and -1.59	-0.173 and -0.233	-2.55 and -3.31	-1.53 and 0.765	-0.661 and -1.21	-0.559 (inactive) and -0.794 (inactive)	-0.191 and 0.29	0.0275 (inactive) and 0.375 (inactive)	-0.76 (inactive) and 0.22 (inactive)	-0.627 (inactive) and -0.419 (inactive)	-0.33 (inactive) and 0.404 (inactive)	-0.539 and -0.626	1.07 (inactive) and 0.619 (inactive)	-0.208 (inactive) and -0.169 (inactive)	1.08 and 1.26
C=CCN(Cc1ccccc1)C(=O)C1N(c2c(Cl)cccc2CO)C(=O)C2C(C(=O)O)C3C=CC21O3 (stereo not given)	-0.597 and -1.05	-0.634 (inactive) and -0.0943 (inactive)	-2.23 (inactive) and -0.0736 (inactive)	-0.619 (inactive) and -0.216 (inactive)	-1.1 (inactive) and 0.577 (inactive)	-1.38 and -2.19	-0.182 and -0.364	-0.986 and -1.77	-1.2 and -1.14	-0.796 and -0.69	3.44 (inactive) and 0.465 (inactive)	-0.147	-0.97 (inactive) and 0.504 (inactive)	-0.994 (inactive) and 0.698 (inactive)	-0.847 (inactive) and 0.14 (inactive)	-1.32 (inactive) and 0.357 (inactive)	1.33 and -0.0264	0.00151 (inactive) and 0.1 (inactive)	-0.574 (inactive) and -0.406 (inactive)	-0.259 and -0.994
C=CCN(C(=O)C1N(C(C)(C)CO)C(=O)C2C(C(=O)O)C3C=CC21O3)C(C)(C)C (stereo not given)	-1.52 and -0.697	-0.037 (inactive) and -0.67 (inactive)	1.58 (inactive) and 1.05 (inactive)	0.471 (inactive) and 0.996 (inactive)	0.0027 (inactive) and -0.21 (inactive)	-1.86 and -1.52	-0.271 and -0.302	-3.46 and 0.256	-2.89 and 0.829	-2.51 and -1.85	-0.497 (inactive) and 0.156 (inactive)	0.0026 and -0.316	-0.455 (inactive) and -0.501 (inactive)	0.222 (inactive) and 0.135 (inactive)	-0.67 (inactive) and -0.452 (inactive)	0.11 (inactive) and -0.11 (inactive)	-0.356 and -0.316	0.849 (inactive) and 0.0709 (inactive)	-1.48 (inactive) and -2.38 (inactive)	0.103 and -0.476
C[C@@H](ON=C1[C@H]2CCn3c(=O)n(-c4ccccc4)c(=O)n3[C@H]2[C@H](O)[C@@H]2O[C@H]12)c1cn([C@H](CO)Cc2ccccc2)nn1	-0.174	1.13 (inactive)	0.867 (inactive)	-0.157 (inactive)	1.45 (inactive)	0.0375	-0.0313	0.185	0.199	0.403	0.328 (inactive)	-0.049	0.508 (inactive)	0.461 (inactive)	0.373 (inactive)	0.367 (inactive)	0.164	-0.622 (inactive)	-0.268 (inactive)	0.259
CCOC(=O)[C@@H]1CC2O[C@]23C[C@@H]1C(=O)N1CCC[C@@H]1[C@H]3O[Si](C)(C)C(C)(C)C (stereo not given in full)	0.187 and -0.0017	-1.17 (inactive) and 0.553 (inactive)	-0.377 (inactive) and 0.487 (inactive)	-1.23 (inactive) and -0.414 (inactive)	-0.217 (inactive) and 1.42 (inactive)	-0.468 and -0.0735	-0.105 and 0.651	-0.36 and -0.384	-0.855 and -0.032	0.361 and 1.05	-1.1 (inactive) and -0.757 (inactive)	-0.229 and -0.255	0.827 (inactive) and -0.309 (inactive)	-0.168 (inactive) and 0.0095 (inactive)	-0.03 (inactive) and -0.708 (inactive)	0.134 (inactive) and -0.162 (inactive)	-0.111 and -0.206	0.937 (inactive) and 0.661 (inactive)	0.147 (inactive) and 5.07 (inactive)	-2.39 and -0.882
COC(=O)C1=C(C)N(Cc2ccccc2)[C@]23O[C@](C(=O)OC)(C(=O)N2[C@@H]1c1ccccc1)[C@H]1C(=O)N(c2ccccc2)C(=O)[C@H]13	0.115 and 0.0304	-0.123 (inactive) and -0.532 (inactive)	-1.18 (inactive)	-0.165 (inactive) and 0.472 (inactive)	-1.65 (inactive) and -0.623 (inactive)	0.32 and 0.436	0.201 and -0.0552	0.718 and 0.667	0.476 and 0.211	0.833 and 1.14	-0.371 (inactive) and 0.644 (inactive)	-0.139 and -0.0046	0.729 (inactive) and 0.997 (inactive)	0.626 (inactive) and -1.04 (inactive)	1.17 (inactive) and 2.21 (inactive)	-0.0207 (inactive) and -1.23 (inactive)	-0.103 and 0.506	0.983 (inactive) and 0.108 (inactive)	0.632 (inactive) and 1.27 (inactive)	1.07 and 0.999
COC(=O)C1=C(C)N(Cc2ccccc2)C2=C3C(=O)CCC[C@@H]3[C@@](O)(C(=O)OC)C(=O)N2[C@@H]1c1ccccc1	-0.0849 and 0.288	-0.5 (inactive) and -1.53 (inactive)	0.311 (inactive)	1.65 (inactive) and 1.38 (inactive)	0.703 (inactive) and -1.7 (inactive)	0.14 and -0.503	0.155 and -0.0762	0.555 and -0.0343	0.844 and 0.0578	0.544 and 0.586	0.941 (inactive) and 1.15 (inactive)	-0.0275 and 0.106	-0.0542 (inactive) and 0.644 (inactive)	0.23 (inactive) and -0.736 (inactive)	-0.689 (inactive) and 0.924 (inactive)	0.249 (inactive) and -0.767 (inactive)	-0.0885 and 0.778	1.08 (inactive) and -0.368 (inactive)	-0.0562 (inactive) and 0.13 (inactive)	-0.0435 and -0.704
C=CCN(C(=O)C(c1cccs1)N(C(=O)/C=C\C(=O)O)C(C)(C)CO)C(C)(C)C (stereo not given)	-0.291 and -0.768	-0.261 (inactive) and 0.272 (inactive)	-1.52 (inactive) and -1.38 (inactive)	-0.887 (inactive) and -0.761 (inactive)	-0.706 (inactive) and -0.329 (inactive)	-0.689 and -1.22	-0.0581 and -0.0791	-0.331 and -0.511	0.214 and 1.51	-0.645 and -0.105	2.48 (inactive) and 1.85 (inactive)	-0.0647 and -0.103	-0.534 (inactive) and -0.537 (inactive)	-1.13 (inactive) and -0.574 (inactive)	-0.936 (inactive) and -0.092 (inactive)	-1.37 (inactive) and -0.725 (inactive)	1.6 and 0.974	-0.192 (inactive) and -0.0748 (inactive)	-0.755 (inactive) and -0.588 (inactive)	0.163 and 0.51
C=CC[C@@H](O)c1ccc(O)c2ccccc12	0.173 and 0.435	0.794 (inactive) and -0.721 (inactive)	-0.498 (inactive) and -1.33 (inactive)	3.25 (inactive) and 2.1 (inactive)	2.5 (inactive) and 5.93 (inactive)	0.49 and 0.679	-0.0553 and -0.141	0.261 and 0.0205	0.426 and 0.369	1.96 and 1.82	1.07 (inactive) and -0.266 (inactive)	0.113 and 0.176	0.964 (inactive) and 0.883 (inactive)	0.263 (inactive) and 0.49 (inactive)	-0.379 (inactive) and -0.519 (inactive)	0.131 (inactive) and 0.548 (inactive)	-0.241 and 0.206	-5.68 (inactive) and -5.98 (inactive)	-1.28 (inactive) and -1.66 (inactive)	1.61 and 0.954
CO[C@H]1COC(=O)CC=C[C@@H](C)COC(=O)[C@@H](OCc2ccccc2)C=C[C@@H]1C	-0.134	-0.356 (inactive)	0.106 (inactive)	0.79 (inactive)	-0.471 (inactive)	0.999	-0.3	2.35	2.28	1.96	1.08 (inactive)	-0.334	1 (inactive)	-0.104 (inactive)	0.362 (inactive)	-0.0412 (inactive)	0.21	0.46 (inactive)	1.19 (inactive)	0.308
